From PubChem BioAssay AID598 (SRMLSC, 2007) come the findings set out here.

The structures appear in SMILES notation. Hit rate of the full screen: of about 85,000 compounds, about 5,100 (6%) were called active. The list comes from a sample in which actives are over-represented; it also holds similar structures and randomly drawn compounds. Values without a mark were called inactive.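 Rule for the calls: active = viability at or below 40%; inactive = viability above 40%.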

This experiment is described as follows: H69AR cell viability reduction – human, 86K library, primary screen (AID 598).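 Note: multidrug resistant small cell line overexpressing MRP-1 efflux transporter; 100% = mean luminescence of untreated control wells.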 The settings on record: H69AR lung tumor viability, ATP luminescence, 72 h; at 10 µM; active compounds read low.
One may read the viability as a read-out of living cells in per cent, often relative to untreated cells. As for `Cc1nc2ccccc2c2oc(C(=O)NCC3CCCO3)cc12` (stereo not drawn), the viability is 82.4%.
With `COC(=O)c1cccc(-n2[nH]nnc2=S)c1`, the viability was 87.1%.
Turning to `COC(=O)c1ccccc1Sc1c(/C=N/OCc2ccc(Cl)cc2)c(C(F)(F)F)nn1C`, the viability was 79.2%.
The figure for `Cc1cccc(C)c1OC(=O)CSc1nnc(-c2ccccc2)o1` is 98.4%.
In the case of `COc1cccc(N=c2oc3c(C)ncc(CO)c3cc2C(N)=O)c1` it was 68%.
The figure for `CN1CCN(CC(=O)Nc2sc3c(c2C#N)CCC(C(C)(C)C)C3)CC1` (stereo not drawn) is 2.42% (active).
In the case of `COc1cccc2c1OCC1COc3c(c(=O)n(C)c(=O)n3C)C21` (stereo not drawn), the viability is 94.9%.
In the case of `CC(=O)Nc1ccc(OCC(O)CN2CCN(c3ccccc3Cl)CC2)cc1` (stereo not drawn), the viability is 100%.
With `Cc1cc(C)nc(-n2nc(C)cc2NC(=O)c2ccc(Br)o2)n1`, the viability was 36.5% (active).
The figure for `COc1ccc2c(c1)CCc1c(C(=O)N3CCc4ccccc4C3)noc1-2` is 94.9%; for `COC(=O)c1c(NC(=O)CSc2nncs2)sc2c1CCCCC2` it is 50.8%.
`Cc1ccc(N(Cc2ccc(C(=O)Nc3ccccc3C(=O)NCc3ccco3)cc2)S(C)(=O)=O)cc1C`: the viability was 79.5%.
In the case of `O=C(NCCCN1CCCCC1)c1ccc2c(c1)NC(=O)C(N1CCOCC1)S2` (stereo not drawn), the viability was 98.8%.
Consider `COc1ccc(-n2c(C)nc3c(cnn3-c3ccccc3)c2=O)cc1`, for which the viability was 19.6% (active).
The figure for `CCOC(=O)C1=C(O)CSC1=Nc1cccc(Cl)c1` is 91.2%; for `CCc1ccccc1NC(=O)CN(C)S(=O)(=O)c1ccc2c(c1)c(=O)n(C)c(=O)n2C` it is 88.5%.
In the case of `O=C(NC(C(=O)NCCN1CCOCC1)C12CC3CC(CC(C3)C1)C2)C1CCCCC1` (stereo not drawn), the viability is 90.9%.
Turning to `O=C(COc1ccc2ccccc2c1)N1CCN(C(=O)c2cccs2)CC1`, the viability is 74%.
The figure for `C=C(C)CSc1nc(N)c2c3c(sc2n1)CCC3` is 92.1%.
As to `COc1ccc(-c2oc(/N=C/N3CCCC3)c(C#N)c2-c2ccc(OC)cc2)cc1`, the viability was 99.1%.
The figure for `O=C(CC(O)(C(F)(F)F)C(F)(F)F)Nc1ccc(Cl)c(Cl)c1` is 1.49% (active); for `CCCNC(=O)c1ccc(Cl)c(Cl)c1` it is 96%.
Regarding `Oc1ccc(-c2onc3ccc(Cl)cc23)cc1`, the viability is 98.2%.
On to `CN1CCN(C(=O)Cn2c(C(F)(F)F)nc3ccccc32)CC1`, for which the viability is 96.4%.
Regarding `CCCc1nc2ccccc2c(=O)n1NC(=O)c1c(O)c2ccccc2[nH]c1=O`, the viability is 86.6%.
Turning to `COc1ccc(-n2c(SCC(=O)Nc3sc4c(c3C#N)CCCC4)nnc2-c2ccc(O)cc2)cc1`, the viability was 11.8% (active).
On to `Cc1[nH]n(-c2cccc(Cl)c2)c(=O)c1/C=N/n1c(C)nc2ccccc2c1=O`, for which the viability was 29.1% (active).
In the case of `COCCCn1c2nc3ccccc3nc2c2c(=O)n(Cc3ccc(Cl)cc3)c(C)nc21` it was 64.8%.
The figure for `COc1ccc2[nH]c(=O)c(CN(Cc3nnnn3CCc3ccccc3)CC3CCCO3)cc2c1` (stereo not drawn) is 67.1%; for `OC(COc1cccc(OCC(O)CN2CCCC2)c1)CN1CCCC1` (stereo not drawn) it is 99.3%.
The figure for `CCN(CC)C(=O)CSc1ncnc2c1cnn2-c1ccccc1` is 86.5%; for `COc1ccc(/C(O)=C2\C(=O)C(=O)N(Cc3ccco3)C2c2ccc(OC)cc2OC)cc1` (stereo not drawn) it is 97.1%; for `CCS(=O)(=O)c1ccc2oc(SCC(=O)N3c4ccccc4CC3C)nc2c1` (stereo not drawn) it is 63.3%.
Regarding `CC(C)CCNC(=O)CC1C(=O)N(Cc2ccccc2)C(C)c2nc3ccccc3n21` (stereo not drawn), the viability is 102%.
In the case of `O=C(CC12CC3CC(CC(C3)C1)C2)Nc1ccc2c(c1)COC2=O`, the viability is 90.9%.
In the case of `Cc1ccc(S(=O)(=O)N2CCN(S(=O)(=O)N3CCOCC3)CC2)cc1` it was 93.1%; in that of `CC(=O)Nc1nonc1-c1nc2ccccc2n1Cc1ccccn1`, 84.4%; in that of `Cc1cc(N2CCN(S(=O)(=O)c3ccc(C)c(C)c3)CC2)c2ccccc2n1`, 66.8%.
As for `Cc1cccc(-n2c(O)c(C=Nc3ccccc3N)c(=O)[nH]c2=O)c1`, the viability is 10% (active).
In the case of `COc1ccc(C(=O)Nc2ccc(S(=O)(=O)NC(C)C)cc2)cc1` it was 97.9%; in that of `CC(C)Oc1ccc(Oc2ccc(C(F)(F)F)cn2)cc1`, 98.7%; in that of `CCCCCCSc1nsc(N)n1`, 82.7%.
Regarding `Cc1cc(C)c2c(n1)nn1c(N3CCN(c4cccc(Cl)c4)CC3)cc(C)nc21`, the viability is 17.6% (active).
In the case of `Cc1nc(NC(=O)CN(C)S(=O)(=O)c2ccc(Cl)cc2)sc1C` it was 61.4%; in that of `COc1nc(NC2CCCCC2)nc(N2CCCCCC2)n1`, 61.9%.
Consider `NC(=O)c1sc2nc3c(c(-c4ccccc4)c2c1N)CCC3`, for which the viability is 73.2%.
The figure for `Cc1cccc(N2CCN(C(=O)C3CCN(S(=O)(=O)c4cnc[nH]4)CC3)CC2)c1C` is 93.6%.
The figure for `Cc1ccccc1N1CCN(CCCOc2ccc3c(C)cc(=O)oc3c2)CC1` is 58.7%.
In the case of `COc1ccc(NC(=O)C2C3C=CC(C3)C2C(=O)NCc2ccccn2)c(OC)c1` (stereo not drawn) it was 93.1%; in that of `Cc1nnc(SCc2nc3ccccc3nc2C)s1`, 97.2%; in that of `O=C(CSCc1ccc(Cl)cc1)N1CCCCC1`, 93.6%.
Take `COC(=O)Nc1c(C)n(C)n(-c2ccccc2)c1=O`: the viability is 99.9%.
In the case of `Cc1cnc(NC(=O)CSc2nnc(C)s2)s1` it was 81.4%; in that of `CCOc1ccccc1Oc1cn[nH]c1-c1ccc(OC)cc1O`, 16.2% (active); in that of `CCC(C(=O)NCc1ccc(OC)cc1)n1nc(C)n2c(cc3occc32)c1=O` (stereo not drawn), 80.3%.
The figure for `CC(C)NC(=O)CSc1nnc(COc2ccccc2Cl)o1` is 106%.
`COc1ccc(NC(=O)/C(Cl)=C(/Cl)S(=O)Cc2ccc(C)cc2)cn1` (stereo not drawn): the viability is 0.7% (active).
With `CNC(=O)CSc1nnc(CCc2ccccc2)n1-c1ccccc1`, the viability was 83.2%.
As for `Cc1nc(-c2ccc(NC(=O)c3cccs3)cc2)cs1`, the viability is 70.7%.
As to `COc1ccc(S(=O)(=O)Nc2ccc(F)cc2)c(C)c1C`, the viability was 101%.
In the case of `CCCN1CC=C2C(C#N)=C(N)C(C#N)(C#N)C(c3cc(OC)ccc3OC)C2C1` (stereo not drawn) it was 31.8% (active); in that of `O=c1c2ccccc2nc2n1C1(CCCCC1)Cc1ccccc1-2`, 83.7%.
For the compound `O=c1oc2cc(O)ccc2cc1-c1ccc(F)cc1`, the viability is 88.7%.
The figure for `O=C(CCn1c(SCC(=O)c2ccccc2)nc2ccccc2c1=O)NCc1ccc(F)cc1` is 97.6%; for `Cc1oc(-c2ccccc2Cl)[n+]([O-])c1C` it is 85.9%.
The figure for `CCOC(=O)c1sc(=S)n(-c2cccc(OC)c2)c1N` is 97.3%; for `Fc1ccc2nc(Nc3nc4c(s3)CCCC4)sc2c1` it is 36.1% (active); for `Cc1ccccc1CSCCNC(=O)c1ccc(Cl)c(S(=O)(=O)N2CCOCC2)c1` it is 24.7% (active).
